Screens deposited in PubChem by Broad Institute.
ROS inducer: ROS inducers in U2OS cancer cells, primary screen, cell-based, H2DCF-DA fluorescence. ROS induction (% of piperlongumine), % at 10 µM. AID 624156, 2012. actives 2% (n = 46,000). U2OS ROS induction; in the data active = ROS induction above about 79%, passing the limit was not always enough;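 also: 0% = DMSO vehicle median and 100% = reference compound median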
YB-1 expression: inhibitors of YB-1 gene expression, primary screen, cell-based, fluorescence; U2OS, qRT-PCR YB-1 vs CDIP delta delta Cp, 16 h; stronger effect = higher value; zero = DMSO, each unit about twofold; delta delta Cp (YB-1 minus CDIP) (no concentration beside the values); actives 0.37% (n = 30,000);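 active = delta delta Cp rounded down to an integer at or above 3, about 3 SD of DMSO wells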;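 also: higher means less YB-1 transcript or more CDIP transcript relative to DMSO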
An asterisk follows results filed as active; / = not tested or not shown. Rows were chosen to be rich in hits. Some 2.1% of all compounds tested hit in one or more screens of this group.

SMILES | ROS inducer | YB-1 expression
C[C@H](CO)N1C[C@H](C)[C@H](CN(C)C(=O)Nc2ccc(C(F)(F)F)cc2)Oc2ccc(NC(=O)Nc3cccc4ccccc34)cc2CC1=O | 2 | 0.089
C[C@@H]1CCCCO[C@H](CN(C)C(=O)CCC(F)(F)F)[C@@H](C)CN([C@H](C)CO)C(=O)c2cc(NC(=O)CCC(F)(F)F)ccc2O1 | 31 | -0.44
Cn1c2ccccc2c2nnc(SCC(=O)c3ccc(Cl)cc3)nc21 | 117* | /
C[C@@H]1CCCCO[C@H](CN(C)Cc2ccc(C(=O)O)cc2)[C@@H](C)CN([C@H](C)CO)C(=O)c2cc(NC(=O)c3ccccc3)ccc2O1 | 28 | -0.3
CCc1ccc(NC(=O)CSc2ccc3nnc(-c4ccccn4)n3n2)cc1 | 0 | /
C[N+]1(C)C2CC[C@H]1CC(OC(=O)C(O)c1ccccc1)C2 (stereo partly specified) | -9 | 0.48
Cc1ccc(-c2nnc(-n3cnc4cc(C)c(C)cc43)c3ccccc23)cc1 | 28 | 3.8*
Cc1noc(C)c1NC(=O)Nc1ccc2c(c1)CC(=O)N([C@@H](C)CO)C[C@@H](C)[C@@H](CN(C)S(=O)(=O)c1c(C)noc1C)O2 | 85* | -0.14
CC(Nc1cc(C)ccn1)=C(C#N)C#N | -4 | /
CC1CCCCC1NC(=O)C1CCN(Cc2cnn(-c3ccccc3)c2-n2cccc2)CC1 (stereo unspecified) | 5 | /
O=c1[nH]snc1N1CCCCC1 | 14 | /
O=C(Nc1ccc(S(=O)(=O)N2CCCC2)cc1)c1ccc(COc2ccc3c(c2)CCC3)cc1 | 87* | /
C[C@@H]1CCCCO[C@H](CN(C)C(=O)CCC(F)(F)F)[C@@H](C)CN([C@H](C)CO)C(=O)c2cc(N(C)C)ccc2O1 | 4 | 9.9*
COc1cc(/C=N/NC(=O)CCCCCC(=O)O)c([N+](=O)[O-])cc1OC | -5 | 0.11
COc1ccc(C2CC(=O)Nc3cc4c(cc32)OCO4)cc1 (stereo unspecified) | -11 | /
COc1ccc2c(c1)c(C(=O)ON1C(=O)CCC1=O)c(C)n2C1CC1 | -2 | 3.8*
Cc1cc2nc(NC3=NC(O)C=C(CSc4nc5ccccc5[nH]4)N3)nc(C)c2cc1C (stereo unspecified) | 0 | /
C[C@@H]1CN([C@H](C)CO)C(=O)Cc2cc(NS(=O)(=O)c3ccccc3)ccc2O[C@@H]1CN(C)S(=O)(=O)c1ccccc1 | 13 | -0.11
O=c1nc(NCCO)ccn1-c1nc(-c2ccccc2)sc1-c1ccccc1 | -4 | /
C[C@@H]1CN([C@H](C)CO)C(=O)Cc2cc(NS(=O)(=O)c3ccc(F)cc3)ccc2O[C@H]1CN(C)Cc1ccc2c(c1)OCO2 | 129* | -0.046
COc1ccc(S(=O)(=O)N(C)C[C@H]2OCCCC[C@@H](C)Oc3ccc(NC(=O)NC4CCCCC4)cc3C(=O)N([C@H](C)CO)C[C@@H]2C)cc1 | 34 | 0.51
C[C@H](CO)N1C[C@H](C)[C@H](CN(C)C(=O)Nc2ccc(C(F)(F)F)cc2)Oc2ccc(NC(=O)Cc3cn(C)c4ccccc34)cc2CC1=O | 8 | -0.043
Cc1nc2c3ccccc3nc(SCc3cc(F)cc4c3OCOC4)n2n1 | -4 | /
C=CCNC(=O)[C@@H]1[C@H]2C(=O)O[C@H](c3ccccc3)[C@H](c3ccccc3)N2[C@H](c2ccccc2OCCO)[C@@]12C(=O)Nc1ccc(C#CC3(O)CCCCCC3)cc12 | 146* | -0.22
O=[N+]([O-])c1ccc(N2CCN(S(=O)(=O)c3ccc(F)cc3)CC2)cc1NCc1cccnc1 | 136* | /
SMILES | ROS inducer | YB-1 expression
O=C(CCCCC(=O)N/N=C/c1c(F)c(F)c(F)c(F)c1F)NO | 145* | 0.64
Cc1cccc(N(CC(=O)Nc2ccc(I)cc2C)S(C)(=O)=O)c1 | 129* | /
O=C(CSc1nc2ccccc2c(=O)n1C1CC1)c1ccc(Cl)cc1 | 1 | /
C[C@@H]1CN([C@H](C)CO)C(=O)Cc2cc(N(C)C)ccc2O[C@@H]1CN(C)Cc1ccc(Oc2ccccc2)cc1 | 14 | -0.17
O=C1O[C@H](c2ccccc2)[C@H](c2ccccc2)N2[C@H]1[C@@H](C(=O)NC[C@H](O)c1ccccc1)[C@]1(C(=O)Nc3ccc(C#CC4(O)CCCCCC4)cc31)[C@H]2c1ccccc1OCCO | 27 | -0.5
COC(=O)C(CC#Cc1ccc2c(c1)[C@]1(C(=O)N2)[C@H](C(=O)N2CCc3cc(OC)c(OC)cc3C2)[C@H]2C(=O)O[C@H](c3ccccc3)[C@H](c3ccccc3)N2[C@@H]1c1ccc(O)cc1)C(=O)OC | 11 | -0.038
COC(=O)Cc1nc(-c2ccc(F)cc2)sc1C | -6 | /
C[C@@H]1CN([C@@H](C)CO)C(=O)c2cccc(NC(=O)CCCCCC(=O)Nc3ccccc3N)c2O[C@H]1CN(C)Cc1ccc2c(c1)OCO2 | 105* | -0.36
COc1ccc(-c2nc(C)c(CCNS(=O)(=O)c3ccc(Cl)s3)s2)cc1OC | 14 | /
c1csc(-c2nnc(CSc3cccc4cccnc34)o2)c1 | -7 | 0.025
C=CCNC(=O)[C@@H]1[C@H]2C(=O)O[C@H](c3ccccc3)[C@H](c3ccccc3)N2[C@H](c2ccccc2OCCO)[C@@]12C(=O)N(C(=O)OCCOC)c1ccccc12 | 183* | -0.2
O=C(Cc1ccc(-n2c(=S)[nH]c3ccccc3c2=O)cc1)NCCc1ccccc1 | -2 | /
C[C@H](CO)N1C[C@H](C)[C@H](CN(C)Cc2ccc3c(c2)OCO3)Oc2ccc(NS(=O)(=O)c3ccc(F)cc3)cc2CC1=O | 11 | 0.28
CC(C)c1ccc(C2C(=O)C(=O)c3ccccc3C2=O)cc1 (stereo unspecified) | -8 | /
O=c1oc(-c2ccccc2Br)nc2sc3c(c12)CCC3 | 32 | /
Cc1ccc(S(=O)(=O)NC(C)C(=O)Nc2ccccc2F)cc1 (stereo unspecified) | -1 | /
C[C@H](CO)N1C[C@H](C)[C@H](CN(C)Cc2ccc(-c3ccccc3)cc2)Oc2ccc(NS(=O)(=O)c3ccc(Cl)cc3)cc2CC1=O | 142* | 0.33
O=S(=O)(Nc1ccc(-c2nc3cccnc3s2)cc1)c1ccccc1 | 1 | /
O=C(OCCNc1c(F)c(F)nc(F)c1F)c1ccccc1 | -11 | /
CC1CCCCN1S(=O)(=O)c1ccc(Cl)cc1 (stereo unspecified) | -5 | /
CCCOc1ccc(C(=O)Nc2ccc3c(c2)Cc2ccccc2-3)cc1 | -10 | /
O=C(Nc1ccc(C(F)(F)F)cc1)c1ccc2c(c1)CCO2 | -3 | /
C[C@@H]1CCCCO[C@@H](CN(C)S(=O)(=O)c2ccccc2)[C@@H](C)CN([C@H](C)CO)C(=O)c2cc(NC(=O)c3ccccc3)ccc2O1 | 132* | -0.19
CC(NC(=O)C1CCN(C(=O)N(C)C)CC1)c1ccccc1 (stereo unspecified) | -2 | /
C[C@H]1CN([C@@H](C)CO)C(=O)c2cccc(NC(=O)CCCCCC(=O)Nc3ccccc3N)c2O[C@@H]1CN(C)Cc1ccc2c(c1)OCO2 | 108* | 0.02
SMILES | ROS inducer | YB-1 expression
Cc1ccc(S(=O)(=O)/C=C/C#N)cc1 | 143* | 0.15
COc1cccc2cc(-c3cn(-c4ccc(F)c(F)c4)c(=S)[nH]3)c(=O)oc12 | -14 | /
CCc1ccc[n+](OC(=O)N(CC)CC)c1 | 10 | -0.37
c1ccc(Cn2c3c(c4ccccc42)CCOc2ccccc2-3)cc1 | -9 | /
Cc1c(S(=O)(=O)c2ccc(Cl)cc2)csc1C(=O)N(Cc1ccccc1)Cc1cccnc1 | 2 | /
Cc1csc2sc(-c3ccnc(SCC(=O)c4ccccc4)n3)c(C)c12 | 21 | 0.17
